Experimental findings from paper PMC5700166 are described below.

Holding throughout (test): protein-binding microarray (PBM); PBM: ~300 nM protein, 6 mM HEPES pH 7.8, 80 mM KCl, 0.5 mM EDTA, 0.5 mM EGTA, 6% glycerol, 35 ng/ul poly-dIdC, 1% milk, 1 h, room temperature; Ap Aiptasia and Nv Nematostella (sea anemones) / Co Capsaspora / Aq Amphimedon (sponge) / Dm Drosophila / Hu human; RHD is the Rel homology domain; high values mean tight binding
Details in all cases: dsDNA, one strand shown

One experiment concerns the target T1, GST-Ap-NF-kB RHD (Exaiptasia pallida (Aiptasia), UniProt A0A913YAJ5 2-422).
T1 sequence: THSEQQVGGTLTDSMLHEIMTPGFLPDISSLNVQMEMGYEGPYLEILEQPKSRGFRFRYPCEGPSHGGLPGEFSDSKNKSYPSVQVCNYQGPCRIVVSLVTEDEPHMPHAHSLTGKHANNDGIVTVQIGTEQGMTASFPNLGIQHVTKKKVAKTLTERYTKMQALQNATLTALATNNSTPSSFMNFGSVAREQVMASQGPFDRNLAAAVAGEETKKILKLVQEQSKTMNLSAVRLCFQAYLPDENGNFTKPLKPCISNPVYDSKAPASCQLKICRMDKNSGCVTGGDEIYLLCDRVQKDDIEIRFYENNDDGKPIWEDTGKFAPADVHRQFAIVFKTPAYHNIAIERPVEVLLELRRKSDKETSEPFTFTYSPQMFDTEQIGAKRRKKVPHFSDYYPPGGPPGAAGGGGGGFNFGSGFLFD

Experiment [1] deals with T2, GST-Nv-NF-kB (Cys allele) (Nematostella vectensis, UniProt E5G601 2-411).
T2 sequence: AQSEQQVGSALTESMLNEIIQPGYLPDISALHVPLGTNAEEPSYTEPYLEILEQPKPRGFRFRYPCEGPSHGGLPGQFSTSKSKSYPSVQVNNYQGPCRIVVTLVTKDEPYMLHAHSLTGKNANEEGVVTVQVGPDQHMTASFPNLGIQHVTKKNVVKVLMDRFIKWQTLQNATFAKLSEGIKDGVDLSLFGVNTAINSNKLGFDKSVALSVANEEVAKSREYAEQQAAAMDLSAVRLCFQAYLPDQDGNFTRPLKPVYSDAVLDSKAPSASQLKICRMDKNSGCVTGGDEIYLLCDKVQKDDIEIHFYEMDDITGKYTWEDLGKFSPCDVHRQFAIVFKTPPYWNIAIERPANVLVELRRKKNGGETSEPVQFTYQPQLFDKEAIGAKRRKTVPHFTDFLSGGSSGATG

Another experiment concerns the target T3, GST-Dm-Relish (Drosophila melanogaster, UniProt Q94527 99-473).
T3 sequence: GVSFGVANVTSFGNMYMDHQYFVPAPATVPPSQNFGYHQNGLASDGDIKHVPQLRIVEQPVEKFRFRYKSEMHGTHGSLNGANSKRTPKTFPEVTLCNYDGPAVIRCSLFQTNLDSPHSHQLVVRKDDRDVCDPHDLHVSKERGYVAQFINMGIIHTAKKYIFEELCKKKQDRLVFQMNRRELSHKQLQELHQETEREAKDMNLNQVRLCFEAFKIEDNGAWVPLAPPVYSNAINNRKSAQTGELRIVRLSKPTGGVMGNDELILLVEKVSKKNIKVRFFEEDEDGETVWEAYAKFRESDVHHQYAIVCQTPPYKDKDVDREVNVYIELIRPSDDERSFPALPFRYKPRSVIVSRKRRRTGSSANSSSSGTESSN

In a further experiment the target is T4, GST-Aq-NF-kB (Amphimedon queenslandica, UniProt A9Y5G7 2-389).
T4 sequence: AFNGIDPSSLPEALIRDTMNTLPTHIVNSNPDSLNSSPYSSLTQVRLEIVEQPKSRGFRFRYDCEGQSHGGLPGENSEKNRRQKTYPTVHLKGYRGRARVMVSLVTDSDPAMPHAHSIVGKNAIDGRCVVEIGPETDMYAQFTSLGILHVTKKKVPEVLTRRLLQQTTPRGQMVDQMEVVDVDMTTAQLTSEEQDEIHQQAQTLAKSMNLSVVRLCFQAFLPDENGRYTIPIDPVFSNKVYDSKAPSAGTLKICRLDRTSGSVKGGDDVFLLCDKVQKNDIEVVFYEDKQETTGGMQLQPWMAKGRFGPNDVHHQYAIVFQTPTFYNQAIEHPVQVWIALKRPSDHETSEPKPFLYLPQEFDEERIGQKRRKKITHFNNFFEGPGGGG

The next experiment concerns the target T5, GST-Co-NF-kB (Capsaspora owczarzaki, UniProt F1ARL5 200-546).
T5 sequence: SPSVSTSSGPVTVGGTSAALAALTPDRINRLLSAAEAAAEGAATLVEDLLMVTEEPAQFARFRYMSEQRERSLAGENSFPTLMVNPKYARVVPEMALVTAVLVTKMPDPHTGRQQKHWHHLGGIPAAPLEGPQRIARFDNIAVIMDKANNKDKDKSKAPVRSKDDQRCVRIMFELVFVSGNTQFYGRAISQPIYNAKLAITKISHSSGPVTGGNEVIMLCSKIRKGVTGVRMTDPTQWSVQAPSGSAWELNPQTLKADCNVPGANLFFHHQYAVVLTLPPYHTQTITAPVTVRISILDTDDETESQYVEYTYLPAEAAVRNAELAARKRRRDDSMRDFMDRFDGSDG

Regarding “CCGATTAACATCATGAAGACCCCTGATGTTAATCGGGTCTTGATTCGCTTGACGCTGCTG”, the binding signal was 2.6 z-score in the experiment with GST-Ap-NF-kB RHD, 1.18 z-score in experiment [1], 1.35 z-score in the experiment with GST-Dm-Relish and 2.25 z-score with GST-Aq-NF-kB.
Take “CCGATTAACATCAGGAATTCACCTGATGTTAATCGGGTCTTGATTCGCTTGACGCTGCTG”: the binding signal in the experiment with GST-Ap-NF-kB RHD was found to be 1.52 z-score; in experiment [1] it was 3.06 z-score; with GST-Dm-Relish, 6.05 z-score; with GST-Aq-NF-kB it was 4.83 z-score.
Taken in the same sequence, the figures for “CCGATTAACATCACGGGACATACTGATGTTAATCGGGTCTTGATTCGCTTGACGCTGCTG” were 1.83 z-score, 1.3 z-score, 1.8 z-score and 2.17 z-score.
As for “CCGATTAACATCAGGCAAGTCCCTGATGTTAATCGGGTCTTGATTCGCTTGACGCTGCTG”, the binding signal with GST-Ap-NF-kB RHD amounted to 3.63 z-score; in experiment [1], 3.87 z-score; in the experiment with GST-Dm-Relish, 2.41 z-score; with GST-Aq-NF-kB, 5.74 z-score.
In the same order, the values of “CCGATTAACATCAGGAAGACCCCTGATGTTAATCGGGTCTTGATTCGCTTGACGCTGCTG” are 3.9 z-score, 3.08 z-score, 3.8 z-score and 5.31 z-score.
In the case of “CCGATTAACATCAGGAATCACCCTGATGTTAATCGGGTCTTGATTCGCTTGACGCTGCTG”, the binding signal was found to be 2.46 z-score in the experiment with GST-Ap-NF-kB RHD, 2.05 z-score in experiment [1], 7.17 z-score in the experiment with GST-Dm-Relish and 4.82 z-score in the experiment with GST-Aq-NF-kB.
In the case of “CCGATTAACATCAGGAATTACCATGATGTTAATCGGGTCTTGATTCGCTTGACGCTGCTG”, the binding signal in the experiment with GST-Ap-NF-kB RHD is 1.03 z-score; in experiment [1], 1.38 z-score; with GST-Dm-Relish it was 4.62 z-score; with GST-Aq-NF-kB, 3 z-score.
Take “CCGATTAACATCAGGAAGTCCCATGATGTTAATCGGGTCTTGATTCGCTTGACGCTGCTG”: the binding signal in the experiment with GST-Ap-NF-kB RHD turned out to be 4.82 z-score; in experiment [1] it was 5.32 z-score; with GST-Dm-Relish, 6.71 z-score; with GST-Aq-NF-kB it was 4.99 z-score.
Take “CCGATTAACATCAAAAAAGACCCTGATGTTAATCGGGTCTTGATTCGCTTGACGCTGCTG”: the binding signal with GST-Ap-NF-kB RHD amounted to 2.93 z-score; in experiment [1] it was 5.44 z-score; with GST-Dm-Relish, 6.91 z-score; with GST-Aq-NF-kB, 6.04 z-score.
Regarding “CCGATTAACATCAGGAAGGCCCCTGATGTTAATCGGGTCTTGATTCGCTTGACGCTGCTG”, the binding signal is 2.9 z-score with GST-Ap-NF-kB RHD, 2.69 z-score in experiment [1], 4.9 z-score in the experiment with GST-Dm-Relish and 5.3 z-score with GST-Aq-NF-kB.
In the same order, the values of “CCGATTAACATCAGGGACTCACCTGATGTTAATCGGGTCTTGATTCGCTTGACGCTGCTG” are 3.77 z-score, 3.19 z-score, 7.74 z-score and 4.68 z-score.
For “CCGATTAACATCAATGGGATTCCTGATGTTAATCGGGTCTTGATTCGCTTGACGCTGCTG”, the binding signal with GST-Ap-NF-kB RHD was found to be 1.54 z-score; in experiment [1], 1.13 z-score; in the experiment with GST-Dm-Relish, 7.4 z-score; in the experiment with GST-Aq-NF-kB it was 1.65 z-score.
In the same order, the values of “CCGATTAACATCAGGGAGCTACCTGATGTTAATCGGGTCTTGATTCGCTTGACGCTGCTG” are 2.89 z-score, 1.88 z-score, 1.02 z-score and 3.21 z-score.
Regarding “CCGATTAACATCAGGTAATCCCATGATGTTAATCGGGTCTTGATTCGCTTGACGCTGCTG”, the binding signal is 2.95 z-score in the experiment with GST-Ap-NF-kB RHD, 1.6 z-score in experiment [1], 6.13 z-score with GST-Dm-Relish and 3.49 z-score with GST-Aq-NF-kB.
In the case of “CCGATTAACATCAGAGAAACCCCTGATGTTAATCGGGTCTTGATTCGCTTGACGCTGCTG”, the binding signal in the experiment with GST-Ap-NF-kB RHD came out at 5.16 z-score; in experiment [1], 4.86 z-score; in the experiment with GST-Dm-Relish it was 5.69 z-score; with GST-Aq-NF-kB, 5.18 z-score.
“CCGATTAACATCAGGGATTTACCTGATGTTAATCGGGTCTTGATTCGCTTGACGCTGCTG”: the binding signal stood at 4.76 z-score with GST-Ap-NF-kB RHD, 5.65 z-score in experiment [1], 9.23 z-score with GST-Dm-Relish and 6.8 z-score in the experiment with GST-Aq-NF-kB.
For the sequence “CCGATTAACATCAGGAATCCCACTGATGTTAATCGGGTCTTGATTCGCTTGACGCTGCTG”, the binding signal with GST-Ap-NF-kB RHD was 1.73 z-score; in experiment [1], 1.37 z-score; with GST-Dm-Relish, 8.1 z-score; with GST-Aq-NF-kB, 1.75 z-score.
Regarding “CCGATTAACATCAGGAATCCCTATGATGTTAATCGGGTCTTGATTCGCTTGACGCTGCTG”, the binding signal turned out to be 2.79 z-score in the experiment with GST-Ap-NF-kB RHD, 2.15 z-score in experiment [1], 6.17 z-score in the experiment with GST-Dm-Relish and 2.57 z-score with GST-Aq-NF-kB.
As for “CCGATTAACATCAGGAAAAACCCTGATGTTAATCGGGTCTTGATTCGCTTGACGCTGCTG”, the binding signal was 4.35 z-score with GST-Ap-NF-kB RHD, 5.86 z-score in experiment [1], 6.52 z-score with GST-Dm-Relish and 7.68 z-score with GST-Aq-NF-kB.
For the sequence “CCGATTAACATCAGGCAAATCCCTGATGTTAATCGGGTCTTGATTCGCTTGACGCTGCTG”, the binding signal stood at 1.95 z-score with GST-Ap-NF-kB RHD, 2.27 z-score in experiment [1], 1.36 z-score in the experiment with GST-Dm-Relish and 4.16 z-score in the experiment with GST-Aq-NF-kB.
With “CCGATTAACATCATTAGGGTATTTGATGTTAATCGGGTCTTGATTCGCTTGACGCTGCTG”, the binding signal in the experiment with GST-Ap-NF-kB RHD was determined as 2.55 z-score; in experiment [1], 3.98 z-score; in the experiment with GST-Dm-Relish it was 1.47 z-score; with GST-Aq-NF-kB, 3.54 z-score.
In the same order, the values of “CCGATTAACATCAGGGACCTCCCTGATGTTAATCGGGTCTTGATTCGCTTGACGCTGCTG” are 5.47 z-score, 4.78 z-score, 6.16 z-score and 7.04 z-score.
On to “CCGATTAACATCAGGTAATCACCTGATGTTAATCGGGTCTTGATTCGCTTGACGCTGCTG”, for which the binding signal with GST-Ap-NF-kB RHD is 1.18 z-score; in experiment [1], 2.2 z-score; in the experiment with GST-Dm-Relish, 5.6 z-score; with GST-Aq-NF-kB it was 4.04 z-score.
On to “CCGATTAACATCACGGAAAACCCTGATGTTAATCGGGTCTTGATTCGCTTGACGCTGCTG”, for which the binding signal turned out to be 2.23 z-score in the experiment with GST-Ap-NF-kB RHD, 2.07 z-score in experiment [1], 3.69 z-score in the experiment with GST-Dm-Relish and 4.81 z-score with GST-Aq-NF-kB.
In the same order, the values of “CCGATTAACATCAGGAAAAGCCCTGATGTTAATCGGGTCTTGATTCGCTTGACGCTGCTG” are 2.12 z-score, 1.89 z-score, 4.12 z-score and 4.95 z-score.
Taken in the same sequence, the figures for “CCGATTAACATCAGAGAAGTCCCTGATGTTAATCGGGTCTTGATTCGCTTGACGCTGCTG” were 5.7 z-score, 6.22 z-score, 4.44 z-score and 5.93 z-score.
Regarding “CCGATTAACATCAGGCGAGTCCCTGATGTTAATCGGGTCTTGATTCGCTTGACGCTGCTG”, the binding signal with GST-Ap-NF-kB RHD turned out to be 3.13 z-score; in experiment [1], 3.12 z-score; with GST-Dm-Relish, 1.72 z-score; in the experiment with GST-Aq-NF-kB, 4.31 z-score.
In the case of “CCGATTAACATCACGGGGGGGGCTGATGTTAATCGGGTCTTGATTCGCTTGACGCTGCTG”, the binding signal was determined as 4.19 z-score with GST-Ap-NF-kB RHD, 5.11 z-score in the experiment with GST-Co-NF-kB, 4.98 z-score in the experiment with GST-Dm-Relish and 4.34 z-score with GST-Aq-NF-kB.
Regarding “CCGATTAACATCACCTCCCCCCCTGATGTTAATCGGGTCTTGATTCGCTTGACGCTGCTG”, the binding signal was determined as 4.48 z-score in the experiment with GST-Ap-NF-kB RHD, 3.77 z-score with GST-Co-NF-kB, 4.13 z-score with GST-Dm-Relish and 3.93 z-score with GST-Aq-NF-kB.
